# According to PubChem BioAssay (EPA / NIEHS):
# Records with an inconclusive call do not appear. Activity calls are given as the source filed them. The calls were made as follows: active = hit-call score of the fitted dose curve at least 0.9, where 1 is the maximum; inconclusive = response in the unintended direction; inactive = score below 0.9.
# Read-out: glucuronosyltransferase (UGT1A1), UGT1A1 (gene 54658)
# Test: CLD_UGT1A1_6hr: CellzDirect (CLD) Gene Expression Assay for glucuronosyltransferase (UGT1A1) at 6 hours (AID 2283672)
# Method: CLD_6hr is a cell-based, multiplexed-readout assay that uses hepatocyte, a human liver primary cell, with measurements taken at 6 hours after chemical dosing in a 96-well plate.CLD_UGT1A1_6hr is one of 16 assay component(s) measured or calculated from the CLD_6hr assay. It is designed to make measurements of mRNA induction, a form of inducible reporter, as detected with chemiluminescence signals by Quantitative Nuclease Protection Assay (qNPA) technology.Data from the assay component CLD_UGT1A1_6hr was analyzed at the endpoint, CLD_UGT1A1_6hr, in the positive analysis fitting direction relative to DMSO as the negative control and baseline of activity. Using a type of inducible reporter, gain-of-signal activity can be used to understand changes in the reporter gene as they relate to the gene UGT1A1. Furthermore, this assay endpoint can be referred to as a primary readout. To generalize the intended target to other relatable targets, this assay endpoint is annotated to the transferase intended target family, where subfamily is glucuronosyltransferase.
# Human hepatocyte cultures were treated daily for two consecutive days with fresh dosing solutions containing appropriate concentrations of the 320 ToxCast chemicals (chemical identities were blinded to CellzDirect and other ToxCast collaborators), vehicle control (0.2% DMSO), and positive control inducers as summarized in Table 1. Due to the large number of treatment groups and chemicals examined, the ToxCast chemicals were divided into two groups (spanning two independent cultures of hepatocytes from separate donor preparations (Hu778: ToxCast plates 1 and 2; Hu776: ToxCast plates 3 and 4). Each preparation of human hepatocyte cultures was treated with respective vehicle control, medium only control, set of six positive controls/reference chemicals for the five hepatic receptor pathways, and a subset of eight of the ToxCast chemicals (indoxacarb, pyrithiobac-sodium, norflurazon, cyhalofop-butyl, methomyl, thiram, acetochlor, and propiconazole). These replicate data, coupled with internal replicates designed within the blinded ToxCast chemical library, provided additional data to evaluate interindividual differences between hepatocyte preparations and their potential impact on chemical profiles.Cell morphology and integrity were evaluated using phase-contrast microscopy as an indicator of hepatocyte cell health (Tyson & Green, 1987). Cultures for each treatment group (i.e., media, vehicle [0.2% DMSO], positive control inducers [multiple concentrations], and the ToxCast chemicals [multiple concentrations]) were observed and cell morphology was assessed relative to vehicle control cultures at each harvest time point (0, 6, 24, or 48 h). […] Images were evaluated at the conclusion of the study to assess changes in cell integrity and account for the effects of chemical exposure on uncharacteristic changes in concentration-dependent gene expression profiles. The results from these determinations of apparent cytotoxicity were annotated (yes/no) alongside the corresponding qNPA data for reference.At the conclusion of each treatment period, hepatocyte cultures (96-well) were washed with 1 volume of HBSS, lysed by addition of 25 ul ArrayPlate lysis buffer (HTG, Tucson, AZ), and 70 ul/well of Denaturation Oil, denatured by incubation at 95C for 10 min, and frozen at approximately -70C until analysis by nuclease protection assay (qNPA) (Roberts et al., 2007). For qNPA analysis, cell lysates were thawed at 50C for approximately 30 min, qNPA probes were added, and samples were incubated at 95C for 10 min to begin the detection process by denaturing the target RNA, dissociating the duplexes and secondary structure hybridization. At the conclusion of the hybridization period, S1 nuclease reagent was added to each sample to digest all nonprotected nucleotides at 50C for 60-90 min. […]
row,Compound,outcome
1,O=C(Nc1ccccc1-c1ccc(Cl)cc1)c1cccnc1Cl,inactive
2,O=c1n(Cl)c(=O)n(Cl)c(=O)n1Cl,inactive
3,CS(=O)(=O)c1cc(C(F)(F)F)ccc1C(=O)c1cnoc1C1CC1,inactive
4,COCc1cnc(C2=NC(C)(C(C)C)C(=O)N2)c(C(=O)O)c1 (stereo not given),inactive
5,Nc1cnn(-c2ccccc2)c(=O)c1Cl,inactive
6,C=CCOC(=O)C(C)(C)OC(=O)c1cc(-n2c(=O)cc(C(F)(F)F)n(C)c2=O)ccc1Cl,inactive
7,CC1(C)C(C=C(Cl)Cl)C1C(=O)OC(C#N)c1cccc(Oc2ccccc2)c1 (stereo not given),inactive
8,COCC(=O)N(c1c(C)cccc1C)C(C)C(=O)OC (stereo not given),inactive
9,COCC(C)N(C(=O)CCl)c1c(C)csc1C (stereo not given),inactive
10,C=C(C)CN(CC)c1c([N+](=O)[O-])cc(C(F)(F)F)cc1[N+](=O)[O-],inactive
11,N#CN=C1SCCN1Cc1ccc(Cl)nc1,inactive
12,Clc1cccc(C(Cl)(Cl)Cl)n1,inactive
13,CN=C=S,inactive
14,Cc1c(COC(=O)[C@@H]2[C@H](/C=C(\Cl)C(F)(F)F)C2(C)C)cccc1-c1ccccc1,inactive
15,CCOP(=S)(OCC)Oc1nc(Cl)n(C(C)C)n1,inactive
16,CSC(=O)c1c(C(F)F)nc(C(F)(F)F)c(C(=O)SC)c1CC(C)C,inactive
17,COc1cc(Cl)c(OC)cc1Cl,inactive
18,CC(C)Oc1cccc(NC(=O)c2ccccc2C(F)(F)F)c1,inactive
19,CC(C)(C)C(=O)C(Oc1ccc(Cl)cc1)n1cncn1 (stereo not given),inactive
20,Cc1cc(C)nc(Nc2ccccc2)n1,inactive

row,Compound,outcome
1,CC1(C)C(C(=O)OC(C#N)c2cccc(Oc3ccccc3)c2)C1(C)C (stereo not given),inactive
2,CCOc1cc(C(C)(C)C)ccc1C1COC(c2c(F)cccc2F)=N1 (stereo not given),inactive
3,CCOP(=O)(OCC)Oc1nc(Cl)c(Cl)cc1Cl,inactive
4,CCCC(=NOCC)C1=C(O)CC(CC(C)SCC)CC1=O (stereo not given),inactive
5,Cc1nc(N(C)C)nc(OC(=O)N(C)C)c1C,inactive
6,CC1(C)CCC(=Cc2ccc(Cl)cc2)C1(O)Cn1cncn1 (stereo not given),inactive
7,COc1ccc(-c2ccccc2)cc1NNC(=O)OC(C)C,inactive
8,CCCCC(C#N)(Cn1cncn1)c1ccc(Cl)cc1 (stereo not given),inactive
9,CCCCC(O)(Cn1cncn1)c1ccc(Cl)cc1Cl (stereo not given),inactive
10,COC(=O)N(C(=O)N1CO[C@@]2(C(=O)OC)Cc3cc(Cl)ccc3C2=N1)c1ccc(OC(F)(F)F)cc1,inactive
11,CCSC(=O)N1CCCCCC1,inactive
12,N#Cc1c[nH]cc1-c1cccc2c1OC(F)(F)O2,inactive
13,COP(=O)(OC)O/C(C)=C/C(=O)N(C)C,inactive
14,CCCN(CC)CC1COC2(CCC(C(C)(C)C)CC2)O1 (stereo not given),inactive
15,COC(=O)NC(=S)Nc1ccccc1NC(=S)NC(=O)OC,inactive
16,COP(=S)(OC)Oc1ccc([N+](=O)[O-])c(C)c1,inactive
17,CCOc1nc(F)cc2nc(S(=O)(=O)Nc3c(Cl)cccc3Cl)nn12,inactive
18,CC1(C)CON(Cc2ccccc2Cl)C1=O,inactive
19,OC(c1ccc(Cl)cc1)(c1ccc(Cl)cc1)C(Cl)(Cl)Cl,inactive
20,CCN(CC)C(=O)C(C)Oc1cccc2ccccc12 (stereo not given),inactive
